# Data taken from PubChem BioAssay (EPA / NIEHS).
# The source made the active and inactive calls. Rule for the calls: active = hit-call score of the fitted dose curve at least 0.9, where 1 is the maximum; inactive = score below 0.9.
# Experiments:
# [1] = target: Paired box protein Pax-6 (Homo sapiens) (UniProt P26367); assay: ATG_Pax6_CIS: Attagene CIS-FACTORIAL HepG2 Assay for human Paired Box 6 (PAX6) (AID 2282956); details: HepG2 CIS-FACTORIAL PAX6 reporter transcription, RNA readout; actives raise or lower the signal
# Sequence of Paired box protein Pax-6 (Homo sapiens) (P26367 whole entry, looked up): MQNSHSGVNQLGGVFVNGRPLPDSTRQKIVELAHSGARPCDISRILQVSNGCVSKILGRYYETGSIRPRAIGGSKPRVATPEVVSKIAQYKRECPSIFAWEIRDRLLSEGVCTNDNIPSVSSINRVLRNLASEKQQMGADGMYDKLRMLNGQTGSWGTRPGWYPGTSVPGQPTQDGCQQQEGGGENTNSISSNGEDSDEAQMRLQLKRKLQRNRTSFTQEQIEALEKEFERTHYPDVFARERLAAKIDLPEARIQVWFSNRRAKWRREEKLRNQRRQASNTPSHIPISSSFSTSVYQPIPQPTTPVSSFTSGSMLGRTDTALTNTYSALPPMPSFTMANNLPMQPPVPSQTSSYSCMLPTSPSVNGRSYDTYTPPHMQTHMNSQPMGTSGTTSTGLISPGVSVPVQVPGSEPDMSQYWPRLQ
# Outline: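 Readout: reporter transcript fluorescence after RT-PCR and capillary electrophoresis. Cells: HepG2, transiently transfected with cis-regulated MRTUs. Exposure 24 h. Gain or loss of signal fitted bidirectionally relative to DMSO.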
# [2] = ATG_PXRE_CIS: Attagene CIS-FACTORIAL HepG2 Assay for human Pregnane X Receptor Element (PXRE) (AID 2282957); details: HepG2 Attagene CIS-FACTORIAL PXRE reporter, mRNA; actives raise or lower the signal
# Outline: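 After a 24 h chemical incubation, total RNA from transfected HepG2 cells was reverse-transcribed and reporter cDNA amplified, FAM-labeled, HpaI-digested and sized by capillary electrophoresis. DMSO served as baseline for bidirectional curve fitting.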
# [3] = ATG_Sox_CIS: Attagene CIS-FACTORIAL HepG2 Assay for human SRY-box transcription factor (SOX) (AID 2282960); details: HepG2 Attagene cis-factorial SOX reporter, mRNA; actives raise or lower the signal
# Outline: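 Measures mRNA induction of a SOX1-associated reporter in HepG2 after 24 h dosing. Fluorescently labelled RT-PCR fragments are separated by capillary electrophoresis, and gain or loss relative to DMSO control is fitted.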
# [4] = target: Transcription factor Sp1 (Homo sapiens) (UniProt P08047); assay: ATG_Sp1_CIS: Attagene CIS-FACTORIAL HepG2 Assay for human Specificity Protein 1 (Sp1) (AID 2282961); details: HepG2 Sp1 cis-reporter transcription, actives raise or lower the signal
# Sequence of Transcription factor Sp1 (Homo sapiens) (P08047 whole entry, looked up): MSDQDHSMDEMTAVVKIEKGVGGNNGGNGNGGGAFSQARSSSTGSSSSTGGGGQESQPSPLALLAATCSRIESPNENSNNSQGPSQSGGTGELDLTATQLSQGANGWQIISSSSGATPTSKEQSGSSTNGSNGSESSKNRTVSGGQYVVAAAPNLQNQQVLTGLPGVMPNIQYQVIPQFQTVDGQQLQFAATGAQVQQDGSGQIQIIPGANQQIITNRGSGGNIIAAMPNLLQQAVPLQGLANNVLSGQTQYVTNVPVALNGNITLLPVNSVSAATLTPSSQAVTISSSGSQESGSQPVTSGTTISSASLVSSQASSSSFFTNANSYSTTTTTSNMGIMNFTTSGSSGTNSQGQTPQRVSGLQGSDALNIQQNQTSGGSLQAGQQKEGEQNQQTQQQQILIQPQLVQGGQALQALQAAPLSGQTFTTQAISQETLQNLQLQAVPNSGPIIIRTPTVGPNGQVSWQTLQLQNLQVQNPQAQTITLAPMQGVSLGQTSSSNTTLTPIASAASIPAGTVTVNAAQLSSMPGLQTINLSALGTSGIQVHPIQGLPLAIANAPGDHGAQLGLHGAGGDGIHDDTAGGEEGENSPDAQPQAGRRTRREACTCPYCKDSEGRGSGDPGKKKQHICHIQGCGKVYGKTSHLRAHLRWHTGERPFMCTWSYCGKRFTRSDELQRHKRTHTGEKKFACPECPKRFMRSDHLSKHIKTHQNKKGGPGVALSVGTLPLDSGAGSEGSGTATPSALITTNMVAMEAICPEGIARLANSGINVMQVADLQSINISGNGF
# Outline: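 Cells: HepG2, transiently transfected with cis-regulated multiplexed reporters. Exposure: 24 h. Detection: reporter transcripts amplified, fluorescently labeled, restriction-digested and sized by capillary electrophoresis. Analysis: bidirectional fit relative to DMSO.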
# [5] = ATG_SREBP_CIS: Attagene CIS-FACTORIAL HepG2 Assay for human Sterol Regulatory Element Binding (SREBP) (AID 2282962); details: HepG2 Attagene cis-factorial SREBP reporter, mRNA; actives raise or lower the signal
# Outline: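 Readout: fluorescent reporter-transcript peaks resolved by capillary electrophoresis after RT-PCR. Cells were human HepG2 carrying transfected cis-promoter reporter constructs, dosed for 24 h. Gain or loss of signal was fitted against DMSO controls.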
# [6] = target: Signal transducer and activator of transcription 3 (Homo sapiens) (UniProt P40763); assay: ATG_STAT3_CIS: Attagene CIS-FACTORIAL HepG2 Assay for human Signal Transducer and Activator of Transcription 3 (STAT3) (AID 2282963); details: HepG2, Attagene cis-factorial STAT3 reporter transcription; actives raise or lower the signal
# Sequence of Signal transducer and activator of transcription 3 (Homo sapiens) (P40763 whole entry, looked up, the tested form may be a part): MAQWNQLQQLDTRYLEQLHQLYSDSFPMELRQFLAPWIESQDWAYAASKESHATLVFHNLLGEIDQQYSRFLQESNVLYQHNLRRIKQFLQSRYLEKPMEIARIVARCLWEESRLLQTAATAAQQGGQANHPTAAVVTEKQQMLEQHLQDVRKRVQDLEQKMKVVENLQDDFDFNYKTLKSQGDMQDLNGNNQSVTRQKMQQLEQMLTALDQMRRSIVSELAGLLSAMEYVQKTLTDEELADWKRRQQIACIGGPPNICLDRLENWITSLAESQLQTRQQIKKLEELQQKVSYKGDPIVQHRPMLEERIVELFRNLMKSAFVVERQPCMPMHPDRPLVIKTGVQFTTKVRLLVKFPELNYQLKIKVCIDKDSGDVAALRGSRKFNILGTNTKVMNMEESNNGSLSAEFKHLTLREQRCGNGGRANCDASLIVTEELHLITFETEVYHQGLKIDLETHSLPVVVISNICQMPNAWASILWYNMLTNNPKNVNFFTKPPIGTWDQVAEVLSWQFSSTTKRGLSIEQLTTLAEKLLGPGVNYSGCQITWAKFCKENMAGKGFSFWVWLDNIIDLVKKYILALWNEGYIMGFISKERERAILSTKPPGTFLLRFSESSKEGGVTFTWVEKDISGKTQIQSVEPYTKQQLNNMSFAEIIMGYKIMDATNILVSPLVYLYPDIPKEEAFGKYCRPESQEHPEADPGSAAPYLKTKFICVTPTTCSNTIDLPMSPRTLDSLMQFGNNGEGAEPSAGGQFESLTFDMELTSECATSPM
# Outline: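 Fluorescence intensity of 6-FAM-labelled reporter fragments, separated by capillary electrophoresis after RT-PCR, gave the signal. Cells were HepG2 transfected with cis-element reporter units and treated 24 h; fitting was bidirectional relative to DMSO.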
# [7] = ATG_TA_CIS: Attagene CIS-FACTORIAL HepG2 Assay for human TA Basal Promoter (AID 2282964); details: HepG2 Attagene CIS-factorial TA basal promoter reporter; actives raise or lower the signal
# Outline: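 Transfected HepG2, 24 h compound exposure; RNA → RT-PCR → FAM primer extension → HpaI cut → CE fluorescence. Gain/loss-of-signal fitted against DMSO negative control. Background-control readout.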
# [8] = ATG_PPRE_CIS: Attagene CIS-FACTORIAL HepG2 Assay for human Peroxisome Proliferator-activated Response Element (PPRE) (AID 2282958); details: HepG2 PPRE cis-element reporter, Attagene transcription factor profiling; actives raise or lower the signal
# Outline: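 In this cell-based multiplex, a PPRE cis element drives a reporter sequence in transiently transfected HepG2 cells. Following 24 h treatment, labeled cDNA amplicons are sized and quantified by capillary electrophoresis, with DMSO defining baseline.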
# [9] = ATG_RORE_CIS: Attagene CIS-FACTORIAL HepG2 Assay for human RAR-related Orphan Receptor Element (RORE) (AID 2282959); details: HepG2 Attagene cis-factorial RORE reporter, mRNA; actives raise or lower the signal
# Outline: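 Endogenous factor activity at a cis response element is read as reporter transcript levels in HepG2 cells, 24 h post-dose. Transcripts are quantified by RT-PCR with capillary electrophoresis, and data fitted in both directions against DMSO.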
Compound,outcome [1],outcome [2],outcome [3],outcome [4],outcome [5],outcome [6],outcome [7],outcome [8],AC50 [7],AC50 [2],AC50 [8],AC50 [9],outcome [9]
CC(=O)CC(=O)Nc1ccccc1C,inactive,inactive,inactive,inactive,inactive,inactive,inactive,,,,,,
CC(C)(C)C1CCC(=O)CC1,,inactive,inactive,inactive,inactive,inactive,,inactive,152 µM (active),,,,
C1CCSC1,,inactive,inactive,inactive,inactive,,inactive,inactive,,,,,
CCCCC/C=C\C/C=C\CCCCCCCC(=O)O,,,inactive,inactive,inactive,inactive,,,100 µM (active),64.1 µM (active),35.1 µM (active),39.6 µM (active),
C=CCCCCCCCCO,,,inactive,inactive,inactive,inactive,inactive,inactive,,51.6 µM (active),,,inactive
